Measured values reported in PubChem BioAssay AID588591 (National Center for Advancing Translational Sciences (NCATS), 2011).
Hit rate of the full screen: of about 390,000 compounds, about 4,700 (1.2%) were called active. Inconclusive results (about 4%) are left out. The call rests on the fitted dose curve; in most records, active means well fitted inhibition curve with a large enough effect; inconclusive means small, poorly fitted or top-dose-only effect, or another doubt; inactive means no such curve, though single readings can be large or run the other way. Shown is part of a subset that was picked to be rich in actives. Where a call stands in place of a potency, no number is given.

Molecular target: DNA polymerase eta (Homo sapiens) (UniProt Q9Y253)
Assay: qHTS for Inhibitors of Polymerase Eta
Conditions: recombinant Pol eta, fluorescent DNA replication assay; series mostly up to 114 µM
In short: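 Pol eta at 10 nM preincubated with compounds 15 min at room temperature; reaction started with fluorescent substrate (50 nM final) and read kinetically at 0 and 10 min.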
Potency means the concentration at half of the fitted maximal effect.

DNA polymerase eta (Homo sapiens), sequence (Q9Y253 whole entry, looked up): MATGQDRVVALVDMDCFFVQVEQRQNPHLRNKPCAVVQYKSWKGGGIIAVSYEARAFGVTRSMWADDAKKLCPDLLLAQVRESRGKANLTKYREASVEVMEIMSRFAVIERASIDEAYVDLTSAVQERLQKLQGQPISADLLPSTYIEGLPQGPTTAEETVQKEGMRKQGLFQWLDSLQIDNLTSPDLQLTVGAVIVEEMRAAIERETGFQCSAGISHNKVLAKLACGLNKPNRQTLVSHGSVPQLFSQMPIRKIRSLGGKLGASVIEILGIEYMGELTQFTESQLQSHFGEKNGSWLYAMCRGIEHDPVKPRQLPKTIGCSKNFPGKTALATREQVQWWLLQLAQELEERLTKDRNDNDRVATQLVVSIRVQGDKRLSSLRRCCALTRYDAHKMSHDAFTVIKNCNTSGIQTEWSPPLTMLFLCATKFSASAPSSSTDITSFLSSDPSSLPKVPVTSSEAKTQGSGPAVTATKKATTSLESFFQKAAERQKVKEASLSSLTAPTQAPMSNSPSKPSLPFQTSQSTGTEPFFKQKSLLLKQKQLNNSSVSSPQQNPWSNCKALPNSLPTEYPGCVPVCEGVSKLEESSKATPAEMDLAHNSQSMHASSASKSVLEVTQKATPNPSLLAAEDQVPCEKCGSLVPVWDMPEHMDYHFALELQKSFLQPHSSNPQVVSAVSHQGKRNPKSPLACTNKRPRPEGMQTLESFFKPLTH

Question: How did the Potency turn out when `CCOc1ccc(-c2cc3nc(C4CCN(C(=O)OC(C)(C)C)CC4)c(C(=O)Nc4ccc(C(=O)OC)cc4)cn3n2)cc1` was run?
Answer: Its Potency is “inactive”.

Question: How did the Potency turn out when `COc1ccc(C2C(=O)N(C3CCCCC3)CC(=O)N2Cc2ccccc2Cl)cc1OC` (stereo unspecified) was run?
Answer: Its Potency is “inactive”.

Question: `CCOc1ccc(CNC(=O)c2cc(-c3ccc(Cl)s3)nc3ccccc23)cc1` was tested. Which Potency did it give?
Answer: Its Potency is “inactive”.

Question: Which Potency does the source give for `NS(=O)(=O)c1cc(C(=O)OCC(=O)NNC(=O)c2ccccc2)ccc1Cl` here?
Answer: The Potency was “inactive”.

Question: How did the Potency turn out when `COc1ccc(OC)c(NC(=O)CN2CCCN(Cc3cc(C)ccc3C)S2(=O)=O)c1` was run?
Answer: The Potency was “inactive”.

Question: For `Cc1ccc(S(=O)(=O)c2nc(-c3cccs3)oc2N2CCCCC2)cc1`, which Potency is on record?
Answer: The Potency was “inactive”.

Question: How did the Potency turn out when `CCC(=O)N1CCc2cc(CNS(=O)(=O)c3ccc(Br)s3)ccc21` was run?
Answer: Its Potency is “inactive”.

Question: For `COc1ccccc1-n1c(-c2cc(-c3ccco3)[nH]n2)n[nH]c1=S`, which Potency is on record?
Answer: The Potency was 50.1 µM (active).

Question: How did the Potency turn out when `CC(=O)N1CCc2cc(S(=O)(=O)NC(Cc3ccccc3)C(=O)NCc3ccc(C)cc3)ccc21` (stereo unspecified) was run?
Answer: The Potency was “inactive”.

Question: Which Potency does the source give for `O=C(c1ccc2c(c1)N(Cc1ccc(Cl)cc1)C(=O)c1ccccc1S2(=O)=O)N1CCCCC1` here?
Answer: Its Potency is “inactive”.

Question: Which Potency does the source give for `Cc1ccc(C(=O)Oc2coc(CSc3nnc(NC(=O)c4cccs4)s3)cc2=O)cc1C` here?
Answer: Its Potency is 7.94 µM (active).

Question: `Cc1cc(C)c(C(=O)CSc2nc(C)cc(=O)[nH]2)c(C)c1` was tested. Which Potency did it give?
Answer: The Potency was “inactive”.

Question: For `O=C(CCc1cn(Cc2ccc(F)cc2)c2ccccc12)NC1CCCCC1`, which Potency is on record?
Answer: Its Potency is “inactive”.

Question: With `O=C(O)CN1c2cccc3cccc(c23)S1(=O)=O` as the molecule, how does the Potency read?
Answer: The Potency was 28.2 µM (active).

Question: `Cc1ccnc(NC(=O)CCC(=O)N(CC(=O)NCCc2ccccc2)Cc2cccs2)c1` was tested. Which Potency did it give?
Answer: The Potency was “inactive”.

Question: Which Potency does the source give for `COc1ccc(OCC(=O)Nc2nnc(-c3ccco3)s2)cc1` here?
Answer: The Potency was 56.2 µM (active).

Question: For `Cc1nc2c(c(C)nn2-c2ccccc2)c(C)c1CCC(=O)NCCc1ccc(Cl)cc1`, which Potency is on record?
Answer: Its Potency is “inactive”.

Question: With `COc1ccc2c(c1)c(N1CCCC1=O)c(C(=O)Nc1ccc(OC)c(Cl)c1)n2C` as the molecule, how does the Potency read?
Answer: The Potency was “inactive”.

Question: For `CCOC(=O)C[C@H]1c2ccc(C(F)(F)F)cc2S(=O)(=O)N1c1ccccc1`, which Potency is on record?
Answer: Its Potency is “inactive”.

Question: Which Potency does the source give for `COCCN(Cc1ccco1)C(=O)Cn1ncc2c([nH]c3ccccc32)c1=O` here?
Answer: Its Potency is “inactive”.

Question: With `Cc1ccc(C(=O)Nc2cc3c(cc2N2CCCC2)n(C)c(=O)c(=O)n3C)cc1` as the molecule, how does the Potency read?
Answer: The Potency was “inactive”.
